High-throughput results: PubChem BioAssay, National Center for Advancing Translational Sciences (NCATS)
Shown are actives, neighbours in structure and some others; about 2.8% of the full set was active somewhere.
PI5P4Ka inh: blocks human PI5P4K alpha kinase activity; P48426; PI5P4Kalpha enzyme, ADP-Glo luminescence, 60 min; hits give low values; max response, %; 330,000 compounds, 1.2% hits; active = max response of -50% or lower; inconclusive = between -30% and -50%; inactive = -30% or higher; note: value at the top dose of about 77 µM
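qHTS, 1536-well: enzyme/substrate mix, compound by pin tool, 5 microM ATP final; RT 60 min; ADP-Glo reagents 1 (45 min) then 2 (30 min); luminescence.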
POLB inh: DNA polymerase beta (human) inhibition. AID 485314. P06746. 340,000 compounds, 1.3% hits. Potency, µM (highest dose often 114 µM), hits mostly inhibitors. Pol beta primer extension/strand displacement, fluorescence kinetic
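Enzyme-only controls used 10 nM Pol beta; buffer lacking enzyme served as negative control. Compound preincubated 15 min, then 50 nM substrate added; 0 and 10 min reads at room temperature.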
WRN inhibitor: blocks human WRN helicase. Potency, µM (highest dose often 114 µM), actives largely listed as inhibitors. WRN helicase unwinding, fluorescent forked duplex, kinetic. 360,000 compounds, 0.46% hits. Q14191; note: nearly all actives have a fitted effect of over 55% in size
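Enzyme (20 nM final) and test compound sit together 15 min at room temperature before substrate addition. Substrate is a single-forked duplex oligonucleotide (100 nM) labelled with fluorophore and quencher, with 2 mM ATP; helicase unwinding raises red fluorescence, read kinetically.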
Pol eta inh-1: inhibitors of human DNA polymerase eta. Q9Y253. recombinant Pol eta, fluorescent DNA replication assay. 390,000 compounds, 1.2% hits. AID 588591. Potency, µM (doses to about 114 µM), actives largely listed as inhibitors
Target sequence (Q9Y253 whole entry, looked up): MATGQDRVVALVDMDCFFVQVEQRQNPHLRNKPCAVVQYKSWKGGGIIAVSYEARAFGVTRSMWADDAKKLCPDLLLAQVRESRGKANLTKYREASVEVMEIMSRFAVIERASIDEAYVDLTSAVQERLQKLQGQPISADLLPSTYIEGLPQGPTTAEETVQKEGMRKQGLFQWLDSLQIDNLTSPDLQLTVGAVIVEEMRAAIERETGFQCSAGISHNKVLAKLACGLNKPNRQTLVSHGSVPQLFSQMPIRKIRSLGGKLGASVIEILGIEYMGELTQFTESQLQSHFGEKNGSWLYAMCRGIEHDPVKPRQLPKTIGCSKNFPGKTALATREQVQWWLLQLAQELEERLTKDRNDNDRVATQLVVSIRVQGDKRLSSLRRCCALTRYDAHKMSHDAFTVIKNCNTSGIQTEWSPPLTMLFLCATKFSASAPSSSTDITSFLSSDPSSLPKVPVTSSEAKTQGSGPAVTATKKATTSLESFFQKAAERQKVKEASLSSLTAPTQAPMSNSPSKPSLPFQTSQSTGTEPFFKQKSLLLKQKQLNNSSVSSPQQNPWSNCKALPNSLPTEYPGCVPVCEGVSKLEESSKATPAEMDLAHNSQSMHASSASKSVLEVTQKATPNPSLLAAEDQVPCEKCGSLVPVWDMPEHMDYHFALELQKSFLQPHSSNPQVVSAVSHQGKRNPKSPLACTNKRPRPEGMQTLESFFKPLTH
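Pol eta at 10 nM preincubated with compounds 15 min at room temperature; reaction started with fluorescent substrate (50 nM final) and read kinetically at 0 and 10 min.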
Pol kappa inh-1: DNA polymerase kappa (human) inhibition; purified Pol kappa, fluorescent DNA synthesis assay, 10 min; Potency, µM (series often up to 107 µM), actives largely listed as inhibitors; 400,000 compounds, 0.53% hits; AID 588579
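First, compounds were pin-transferred onto 10 nM Pol kappa. After 15 min at room temperature, substrate was added to 50 nM final. Fluorescence was then measured kinetically at 0 and 10 min.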
POLI inh: blocks human DNA polymerase iota activity; Pol iota fluorescent replication assay, 10 min; Potency, µM (top dose mostly 115 µM), hits mostly inhibitors; 390,000 compounds, 1% hits
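Fluorescent replication assay read twice, at 0 min and 10 min after adding 50 nM (final) substrate. Enzyme (10 nM) and compounds were first incubated 15 min at room temperature; enzyme-free buffer wells were negative controls.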
Pol iota confirm: Inhibitors of human DNA polymerase iota, confirmation | shares compounds with Pol kappa inh-1 | Pol iota primer extension, TAMRA/BHQ fluorescence | Potency, µM, usual class: inhibitors | 1,500 compounds, 77% hits | AID 720496
Pol kappa inh-2: confirmation of human DNA polymerase kappa inhibitors; shares compounds with Pol eta inh-1; Potency, µM, actives largely listed as inhibitors; purified Pol-kappa, fluorescent strand-displacement substrate; 920 compounds, 76% hits
Pol eta inh-2: Pol eta (human) inhibition, cherry-pick confirmation; AID 720502; shares compounds with Pol eta inh-1; Potency, µM, usual class: inhibitors; Pol eta primer extension, TAMRA/BHQ fluorescence, 10 min; 2,600 compounds, 64% hits
ADP-Glo interf: counter-screen for PI5P4K inhibitors: ADP-Glo detection interference, no enzyme | shares compounds with PI5P4Ka inh | ADP-Glo detection counter-screen, luciferase luminescence, no enzyme | Potency, µM (top dose mostly 76.9 µM), actives largely listed as inhibitors | 1,100 tested, under 10 active | AID 743285
Numbers stand for hits; 0 = inactive; ? = inconclusive; - = no result shown; [ ] = dose if it differs, or a comment. Unless noted, calls come from the whole dose curve; as a rule, active = well fitted curve in the direction sought with a large enough effect; inconclusive = small, poorly fitted or top-dose-only effect, or another doubt; inactive = no such curve, though single readings can be large; an effect the other way counts as inactive or inconclusive.

SMILES	PI5P4Ka inh	POLB inh	WRN inhibitor	Pol eta inh-1	Pol kappa inh-1	POLI inh	Pol eta inh-2	others
Cc1c(-c2ccc(/C=N/NC(=O)C(=O)Nc3ccccc3F)o2)cccc1[N+](=O)[O-]	0	0	0	0	0	0	-
CCC(=O)Nc1ccc(C(=O)COC(=O)c2nc3nccc(C)n3n2)cc1	-90	-	?	3.5µM	?	4µM	27	Pol iota confirm=17;Pol kappa inh-2=17
CC1CCN(C(=O)CSc2nc(C(C)C)nc3c2c(=O)n(C)c(=O)n3C)CC1	0	0	0	0	0	0	-
CCc1ccc(Oc2c(C(F)(F)F)oc3c(CN4CCN(CC)CC4)c(O)ccc3c2=O)cc1	-	0	-	0	0	0	-
Cc1ccn2c(=O)nc(SCC(=O)NCc3ccccc3Cl)nc2c1	-59	-	?	18µM	0	56µM	60	Pol iota confirm=67;Pol kappa inh-2=27;ADP-Glo interf=0
Cc1ccc(S(=O)(=O)N2CC3(O)CN(C(=O)OC(C)C)N(C(=O)OC(C)C)CC3(OC(=O)Nc3cccs3)C2)cc1 (stereo unspecified)	0	-	0	0	-	-	-
C/C(=N\Nc1ccc(Cl)c(C(=O)O)c1)c1ccc[nH]1	?	32µM	?	14µM	45µM	45µM	27	Pol iota confirm=53
Cc1cc(C(=O)Nc2sc3c(c2C#N)CCCC3)no1	-	0	0	0	0	?	-
O=C1C=CC(=O)N1c1ccc(O)cc1	0	0	0	0	0	0	-
COc1ccc(OCc2nn3c(-c4ccco4)nnc3s2)cc1	0	?	0	?	0	0	-
O=C(/C=C/c1ccco1)NC(=S)Nc1ccc(C(=O)O)cc1	-79	11µM	?	7.1µM	25µM	?	5.4	Pol iota confirm=9.5
COc1cc([N+](=O)[O-])ccc1-c1ccc(/C=N\n2cnnc2)o1	0	?	0	0	0	?	-
Cc1c(C(=O)O)sc2ncnc(N3CCCCC3C)c12 (stereo unspecified)	-	0	0	0	0	0	-	ADP-Glo interf=0
O=C(O)/C=C/c1ccc(S(=O)(=O)Nc2ccc(OCc3ccccc3)cc2)cc1	0	?	0	0	0	0	-
O=C(c1cnn(-c2ccc(F)cc2)c1-n1cccc1)N1CCN(c2cccc(Cl)c2)CC1	-	0	-	0	0	0	-
O=C(O)c1ccc(-n2cccc2/C=C2\SC(=O)N(Cc3ccc(Br)cc3)C2=O)cc1	-	-	-	-	-	-	76	Pol iota confirm=75
O=C(COC(=O)C1CC2C=CC1C2)NCc1ccco1 (stereo unspecified)	-74	16µM	?	8.9µM	40µM	14µM	48	Pol iota confirm=42;ADP-Glo interf=0
COc1cc(NC(=O)Cn2c(=O)n(Cc3ccccc3Cl)c(=O)c3cc(OC)c(OC)cc32)cc(OC)c1	-	0	-	0	0	0	-
COc1ccc(C=C2C(=O)OC(C)(C)OC2=O)cc1OC	0	0	0	0	0	0	-
COc1cccc(NC(=O)CN(C)C(=O)c2cc3c(s2)CCC3)c1	-71	-	?	3.5µM	32µM	22µM	76	Pol iota confirm=34;ADP-Glo interf=0
O=C(O)/C(=C/c1ccco1)NC(=O)c1ccc(Br)o1	0	?	0	?	0	?	60
CCOc1cc(/C=N/NC(=O)c2cc(C)n(-c3ccc(F)cc3)c2C)ccc1O	0	?	0	0	0	0	-
Cc1ccc2c(c1)c(=O)c1c3n2CCN(C(=O)CCl)C3CC1 (stereo unspecified)	0	16µM	?	6.3µM	0	?	60	Pol iota confirm=60
CC(=O)Nc1ccc(C=NNc2ccc(S(=O)(=O)Nc3ccccc3C(=O)O)cc2[N+](=O)[O-])cc1	-92	-	?	22µM	0	?	76	Pol iota confirm=?;Pol kappa inh-2=21
N=C1/C(=C/c2ccc(-c3cccc(C(=O)O)c3)o2)C(=O)N=C2SC(CC(=O)N3CCOCC3)=NN12	-83	?	22µM	3.5µM	?	3.5µM	4.8	Pol iota confirm=17
SMILES	PI5P4Ka inh	POLB inh	WRN inhibitor	Pol eta inh-1	Pol kappa inh-1	POLI inh	Pol eta inh-2	others
CCOc1ccc(NC(=O)CN(C)C(=O)c2cc3c(s2)CCC3)cc1OCC	-79.7	-	?	3.55µM	-	-	33.8	Pol iota confirm=16.8;Pol kappa inh-2=18.9;ADP-Glo interf=0
O=C(Nc1cc(C(=O)Nc2ccccc2C(=O)O)cc(C(=O)Nc2ccccc2C(=O)O)c1)c1ccccc1	-82	0	40µM	14µM	?	?	30
O=C1/C(=C/c2ccco2)SC(=S)N1CC1CCCO1 (stereo unspecified)	?	13µM	?	50µM	89µM	22µM	67	Pol iota confirm=?;Pol kappa inh-2=42
C=CCc1cc(/C=C/c2nc(O)c([N+](=O)[O-])c(=O)[nH]2)cc(OC)c1O	-64	25µM	45µM	11µM	79µM	?	30	Pol iota confirm=?
C[C@H]1COc2cccc(N3CCC[C@@H]3CO)c2S(=O)(=O)N1	0	-	0	-	-	-	-
COc1ccc(CNC(=O)CCc2nnc3ccc(N4CCC5(CC4)OCCO5)nn23)cc1	0	0	0	0	0	0	-
COc1ccc(/C=C/C(=O)Nc2nc(-c3cccs3)ns2)cc1	-	0	-	0	0	0	-
CC(=O)Nc1ccc2c(COC(=O)CC3Sc4ccccc4NC3=O)cc(=O)oc2c1 (stereo unspecified)	?	7.9µM	?	20µM	35µM	?	48	Pol iota confirm=60
O=C(O)Cc1ccc(S(=O)(=O)N2CCCC2)s1	0	-	0	7.1µM	79µM	?	30	Pol iota confirm=47;Pol kappa inh-2=12
COc1cc(CCc2ccccc2)c(C(=O)O)c(O)c1C/C=C(/C)CCC=C(C)C	0	-	?	32µM	79µM	?	85	Pol kappa inh-2=?
O=C(O)CCN1CC2([N+](=O)[O-])C=CC(=O)C([N+](=O)[O-])(C1)C2CC(=O)c1ccccc1 (stereo unspecified)	0	28µM	0[11.6 µM]	18µM	?	?	30	Pol kappa inh-2=17
COc1ccc2nc(NC(=O)c3nc(S(=O)(=O)Cc4ccccc4)ncc3Cl)sc2c1	-	5.6µM	-	?	?	?	76	Pol iota confirm=30
Oc1ccc(Br)cc1C1Nc2ccccc2S1 (stereo unspecified)	0	0	0	0	0	0	-
O=C(NC1CC1)C1CCN(S(=O)(=O)c2cc([N+](=O)[O-])ccc2Cl)CC1	-56	-	?	13µM	50µM	10µM	?	Pol iota confirm=30;Pol kappa inh-2=19;ADP-Glo interf=0
CCN(CC)Cc1cc(O)c(CN(CC)CC)cc1O	0	3.5µM	50µM	50µM	8.9µM	?	?
Cc1ccc(-c2cc(C(=O)NCc3ccco3)c3ccccc3n2)o1	-88	18µM	56µM	7.9µM	79µM	?	?	Pol iota confirm=?;ADP-Glo interf=0
COc1cn(CC(=O)Nc2ccc(C)cc2C)c(CN2CCCCC2)cc1=O	-	0	-	0	0	0	-
O=C(NC1CC(=O)N(c2ccc(F)cc2)C1)C1CC1 (stereo unspecified)	-	0	-	0	0	0	-
